Screens from PubChem BioAssay.
A selection follows.
aSyn UTR act – Activators working through SNCA 5'UTR binding (MLPCN) | alpha-synuclein 5'UTR reporter, activators screen | activity score, % (tested at 7.5 µM), hits read low | 7.1% of 300,000 active; in the data active means activity score below about -60%
Active calls of the source: *.

SMILES | aSyn UTR act
CCCCCCCC(=O)Nc1ccc(C(=O)N/N=C/c2cccc([N+](=O)[O-])c2)cc1 | 76
O=[N+]([O-])c1ccccc1S(=O)(=O)Oc1ccc(C(=S)N2CCOCC2)cc1 | -62*
Cc1cccc(C(=O)NC2CCCCCCC2)c1 | -214*
Oc1ccc(C2C(c3ccccc3)=NN=C(c3ccc(Cl)cc3)N2O)c(O)c1 (stereo not drawn) | -72*
Cc1cccc(-c2noc(-c3ccno3)n2)c1 | -121*
Nc1c(-c2ccc(Cl)cc2)cnc2c(-c3ccccc3)cnn12 | -205*
Cc1ccc(-c2nc(N)n(C(=O)c3cccnc3)n2)cc1 | -77*
CS(=O)(=O)Nc1ccc(C(=O)NCCC2=CCCCC2)cc1 | -109*
CCc1ccc(CNC(=O)Cc2ccc(NC(=O)C3=C(C)OCCS3)cc2)cc1 | 66
CC1CCN(Cc2nc(-c3ccccc3)no2)CC1 | -190*
Cc1ccc(NC(=O)CSc2nccn2Cc2ccco2)cc1 | -85*
O=C(COC(=O)C1CC1)Nc1ccc(N=Nc2ccccc2)cc1 | -119*
Cc1ccc(NC(=O)c2ccc3ccccc3n2)nc1 | -163*
Cc1nc2ccccc2cc1OCc1ccc(Cl)cc1 | -72*
COc1ccc(N=C(C)C2=C(O)COC2=O)cc1 | -93*
Nc1ccc2c(c1)Cc1cc([N+](=O)[O-])ccc1-2 | -79*
CC(C)C[C@H]1CN=C(Nc2ccccc2)N1CCCC1CCCCC1 | -69*
O=c1c2ccccc2nnn1CSc1ccccc1F | -98*
O=C(/C=C/c1nc2ccccc2s1)N1CCCCCC1 | -107*
COc1ccc(CCNC(=O)c2cc(-c3ccco3)on2)cc1OC | -77*
CCCC(=O)N=C1SC2CS(=O)(=O)CC2N1c1ccc(-c2nc3ccc(C)cc3s2)cc1 (stereo not drawn) | -132*
Cc1cc2c(cc1C)C(c1cc(Br)ccc1F)CC(=O)N2 (stereo not drawn) | 65
COc1cc(/C=C/C(=O)c2ccc(Cl)s2)cc(OC)c1O | -164*
Fc1ccccc1CSc1nnc(-c2cccnc2)o1 | -69*
CCOC(=O)c1ccc(CSc2nnc(N)s2)cc1 | -74*
SMILES | aSyn UTR act
COC(=O)c1sc2nc(-c3ccco3)ccc2c1N | -236*
O=C(NCCc1ccccc1)c1ccc2c(c1)OCCO2 | 106
COc1ccc(-c2nnc(SCC(=O)Nc3cc(F)ccc3C)o2)cc1 | -161*
O=C(O)c1nc2ccccc2nc1C(=O)O | -166*
Cc1ccc(NC(=O)/C(Cl)=C\c2ccccc2)cc1 | -105*
O=C(N/N=C/c1ccsc1)c1ccccn1 | -92*
COc1ccc(OC)c(-c2cc(C(=O)Nc3c(C)nn(Cc4ccccc4Cl)c3C)no2)c1 | 58
CN(C)c1ccc(-c2nnc(-c3cccs3)o2)cc1 | 82
Cc1ccc2oc(=O)c(/C=C(\O)c3cccs3)nc2c1 | -148*
c1ccc(CCn2cnc3ccccc32)cc1 | -91*
O=[N+]([O-])c1cccc(/C=C/c2ccccn2)c1 | -141*
CC1CCN(Cc2c(C(=O)N/N=C/c3ccc(C(C)(C)C)cc3)nnn2-c2nonc2N)CC1 | 64
Cc1c(Cl)cccc1NC(=O)c1cc(-c2ccccc2O)n[nH]1 | -206*
COc1cccc(C(=O)N/N=C/C(Br)=C/c2ccccc2)c1 | -135*
Cc1ccc2nsnc2c1NC(=O)CCl | -82*
NC(N)=N/N=C/c1ccc(OCc2ccccc2)cc1 | -70*
O=c1oc2ccc(Cl)cc2nc1/C=C(\O)c1cccs1 | -108*
Nc1ccccc1SCc1csc(-c2ccc(Cl)cc2)n1 | -72*
CCOC(=O)c1c(C)[nH]c(C=Nc2ccc(OC)cc2)c1O | -96*
N#CC(C#N)=c1ccc2c(c1)NC1(CCCCC1)N=2 | -337*
C=CCc1cccc(C=Nc2cc(Br)ccc2O)c1O | -110*
COc1ccc(Nc2nc(-c3cc4cccc(OC)c4oc3=O)cs2)cc1 | -83*
Cc1nc(NC(=S)NC(=O)c2cccs2)ccc1Br | -161*
Cc1cc(/C=C2\SC(=S)N(Cc3ccco3)C2=O)c(C)n1-c1ccccc1 | -74*
Cc1ccc(OCc2cc(C(=O)N3CC4C[C@@H]5CC3C[C@H](C4)C5)no2)cc1C | -111*
SMILES | aSyn UTR act
Cc1ccsc1/C=N/NC(=O)C(=O)NCC(C)C | -77*
COc1ccc(COc2cccc(C=O)c2)cc1 | -69*
Oc1ccccc1C1NN=C(c2ccccc2)S1 (stereo not drawn) | -80*
CC1Oc2ccccc2N(CC(=O)NCc2ccccc2)C1=O (stereo not drawn) | -91*
O=C(Nc1ccc(Cl)c([N+](=O)[O-])c1)c1ccco1 | -67*
COc1cccc(C2Nc3ccccc3C(=O)N2Cc2ccccc2)c1 (stereo not drawn) | 79
O=C(Nc1cccc2nsnc12)c1cccs1 | -143*
CNC(C)C#Cc1ccc2oc3cccc(OC)c3c(=O)c2c1 (stereo not drawn) | -128*
Cc1cccc(NC(=S)N2N=CCC2c2ccccc2)c1 (stereo not drawn) | -125*
Cc1ccc(-n2nc3c(N4CCC(C(=O)NCCc5cccs5)CC4)nnc(C)c3c2C)cc1 | 90
Oc1ccc(-c2cn3ccccc3n2)cc1O | -124*
Cc1nn2cc(-c3ccc(Cl)cc3)cnc2c1Cl | -144*
Cc1ccc(Nc2nc3nonc3[nH]c2=O)cc1Cl | -72*
COc1ccc(-c2coc3cc4oc(=O)c5ccccc5c4cc23)cc1F | 81
Cn1ncc(Oc2ccc([N+](=O)[O-])cc2)c(Cl)c1=O | -66*
COc1ccc(OC)c(-c2csc(NC(=O)c3ccc(F)cc3)n2)c1 | -202*
CC1(C)CNc2cc(N)ccc2S1 | -74*
CCCCCC(=O)Nc1ccc(N2CCN(CC)CC2)c(Cl)c1 | -152*
COc1ccc(-c2nnc(-c3cccnc3)o2)cc1 | -111*
C[n+]1cc[nH]c1SCC(=O)c1ccccc1 | -72*
O=C(CC(=O)c1ccccc1)Nc1ccc2c(c1)OCCO2 | -119*
Cc1ccc(/C=N/n2cc(-c3ccccc3)[nH]c2=S)s1 | -169*
CC1CC1C(=O)Nc1nc(-c2cccs2)c(-c2cccs2)s1 (stereo not drawn) | -71*
Cc1ccc(-n2nnc(-c3nccs3)n2)cc1 | 95
CCOC(=O)c1cnn(-c2ccc(C(F)(F)F)cn2)c1N | -277*
O=C(NCCC1=CCCCC1)c1cnc2n(c1=O)CCS2 | -108*
C#Cc1ccc2c(c1)COc1c3ccccc3nn1-2 | -89*
Cc1ccccc1NC(=O)/C=C/c1cccs1 | -119*
O=C(Nc1ccc(NC(=O)C2CC2)cc1)c1ccco1 | -92*
CCc1ccc(NC(=O)c2ccccc2NC(=O)C2CCCO2)cc1 (stereo not drawn) | -244*
